Screen size: about 5,500 compounds; about 2,000 (36%) were called active. Not shown: some 18% with an inconclusive outcome. The list shows a part of the results. Values without a mark were called inactive. Cut-off read from the data, not from the text of the source: active = normalized growth mostly below about 0.91 (no sharp cut-off); inconclusive = no clear call, values can overlap the other calls; inactive = mostly above about 0.92.
Assay: chemical genetic growth profiling, strain panel (AID 1159580);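 note: tested at 20 µM; growth read once vehicle control cultures reached saturation at 30 °C; 1 = growth at the plate median or of vehicle wells; lower values mean less growth of the strain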
Details: growth OD
[1] = S. cerevisiae deletion strains, locus YAL013W, strain DEP1, stronger effect = lower value
[2] = S. cerevisiae deletion strains, locus YGR078C, strain PAC10, stronger effect = lower value
[3] = S. cerevisiae deletion strains, locus YJR075W, strain HOC1, stronger effect = lower value
[4] = S. cerevisiae deletion strains, locus YMR307W, strain GAS1, stronger effect = lower value
[5] = S. cerevisiae deletion strains, locus YNL322C, strain KRE1, stronger effect = lower value
[6] = S. cerevisiae deletion strains, locus YPL055C, strain LGE1, stronger effect = lower value
[7] = S. cerevisiae deletion strains, locus YBR229C, strain ROT2, stronger effect = lower value
[8] = S. cerevisiae deletion strains, locus YDL101C, strain DUN1, stronger effect = lower value
[9] = S. cerevisiae deletion strains, locus YDR150W, strain NUM1, stronger effect = lower value
[10] = S. cerevisiae deletion strains, locus YEL061C, strain CIN8, stronger effect = lower value
[11] = S. cerevisiae deletion strains, locus YHR030C, strain SLT2, stronger effect = lower value
[12] = S. cerevisiae deletion strains, locus YHR087W, strain rtc3, stronger effect = lower value
[13] = S. cerevisiae deletion strains, locus YJR043C, strain POL32, stronger effect = lower value
[14] = S. cerevisiae deletion strains, locus YLR039C, strain RIC1, stronger effect = lower value
[15] = S. cerevisiae deletion strains, locus YLR058C, strain SHM2 (second series), stronger effect = lower value
[16] = S. cerevisiae deletion strains, locus YLR085C, strain ARP6, stronger effect = lower value
[17] = S. cerevisiae deletion strains, locus YLR262C, strain YPT6, stronger effect = lower value
[18] = S. cerevisiae deletion strains, locus YML094W, strain GIM5, stronger effect = lower value
[19] = S. cerevisiae deletion strains, locus YMR219W, strain ESC1, stronger effect = lower value
[20] = S. cerevisiae deletion strains, locus YMR263W, strain SAP30, stronger effect = lower value
[21] = S. cerevisiae deletion strains, locus YNL153C, strain GIM3, stronger effect = lower value
[22] = S. cerevisiae deletion strains, locus YNL298W, strain CLA4 (second series), stronger effect = lower value
[23] = S. cerevisiae deletion strains, locus YNR030W, strain Alg12, stronger effect = lower value
[24] = S. cerevisiae deletion strains, locus YPL241C, strain CIN2, stronger effect = lower value
[25] = S. cerevisiae deletion strains, locus YPR135W, strain CTF4, stronger effect = lower value

## CCNC(=O)C1OC(n2cnc3c(NCc4ccccc4)ncnc32)C(O)C1O (stereo not given)
[1]
  normalized growth: 0.989
S. cerevisiae deletion strains, locus YAL040C, strain CLN3, stronger effect = lower value
  normalized growth: 0.987
S. cerevisiae deletion strains, locus YCL061C, strain MRC1 (second series), stronger effect = lower value
  normalized growth: 1.01
S. cerevisiae deletion strains, locus YDR363W, strain ESC2, stronger effect = lower value
  normalized growth: 0.958
S. cerevisiae deletion strains, locus YER002W, strain NOP16, stronger effect = lower value
  normalized growth: 1.01
[2]
  normalized growth: 0.979
[3]
  normalized growth: 1
[4]
  normalized growth: 1
S. cerevisiae deletion strains, locus YNL128W, strain TEP1, stronger effect = lower value
  normalized growth: 0.959
S. cerevisiae deletion strains, locus YNL175C, strain NOP13, stronger effect = lower value
  normalized growth: 0.967
S. cerevisiae deletion strains, locus YNL197C, strain WHI3, stronger effect = lower value
  normalized growth: 0.95
S. cerevisiae deletion strains, locus YNL224C, strain SQS1, stronger effect = lower value
  normalized growth: 0.984
[5]
  normalized growth: 0.99
S. cerevisiae deletion strains, locus YOR083W, strain WHI5 (second series), stronger effect = lower value
  normalized growth: 0.956
[6]
  normalized growth: 1

## Cc1noc(N)c1C(N)=S
[1]
  normalized growth: 0.986
[7]
  normalized growth: 1
[8]
  normalized growth: 1.02
S. cerevisiae deletion strains, locus YDL134C, strain PPH21, stronger effect = lower value
  normalized growth: 0.993
[9]
  normalized growth: 1
[10]
  normalized growth: 1
[2]
  normalized growth: 1.02
[11]
  normalized growth: 1.05
[12]
  normalized growth: 1
[13]
  normalized growth: 1.01
[3]
  normalized growth: 1.05
[14]
  normalized growth: 1.05
[15]
  normalized growth: 1
[16]
  normalized growth: 1.17
[17]
  normalized growth: 1.01
[18]
  normalized growth: 0.99
[19]
  normalized growth: 1.01
[20]
  normalized growth: 1
[21]
  normalized growth: 1.01
[22]
  normalized growth: 1.03
[5]
  normalized growth: 0.998
[23]
  normalized growth: 0.995
[6]
  normalized growth: 1.01
[24]
  normalized growth: 1.17 [resistant] (active)
[25]
  normalized growth: 0.982
S. cerevisiae strains, strain wild type, stronger effect = lower value
  normalized growth: 0.986

## Cc1noc(C)c1NC(N)=O
[1]
  normalized growth: 0.994
[7]
  normalized growth: 0.989
[8]
  normalized growth: 0.974
[9]
  normalized growth: 0.979
[10]
  normalized growth: 0.981
[2]
  normalized growth: 0.983
S. cerevisiae deletion strains, locus YGR229C, strain SMI1, stronger effect = lower value
  normalized growth: 1.03
[11]
  normalized growth: 1.04
[12]
  normalized growth: 0.968
S. cerevisiae deletion strains, locus YJL187C, strain SWE1, stronger effect = lower value
  normalized growth: 0.998
[13]
  normalized growth: 0.995
[3]
  normalized growth: 1.04
S. cerevisiae deletion strains, locus YKL190W, strain CNB1, stronger effect = lower value
  normalized growth: 1.01
[14]
  normalized growth: 0.97
[15]
  normalized growth: 0.992
[16]
  normalized growth: 1.01
[17]
  normalized growth: 0.997
[18]
  normalized growth: 0.952
[19]
  normalized growth: 0.993
[20]
  normalized growth: 1.03
[4]
  normalized growth: 1.21
[21]
  normalized growth: 0.999
[22]
  normalized growth: 0.978
[5]
  normalized growth: 0.987
[23]
  normalized growth: 0.987
S. cerevisiae deletion strains, locus YOL006C, strain TOP1, stronger effect = lower value
  normalized growth: 1.04
[6]
  normalized growth: 0.975
[24]
  normalized growth: 0.986
[25]
  normalized growth: 0.898

Source: PubChem BioAssay AID1159580 (chemical genetic matrix, 2015)
